Assay results reported in PubChem BioAssay (NCATS).
Inconclusive results are not listed. A call without a number means that no potency is given here. The source made the active and inactive calls. Calls come from the whole dose curve; as a rule, active = well fitted inhibition curve with a large enough effect; inconclusive = small, poorly fitted or top-dose-only effect; inactive = flat fitted curve, though single readings scatter. Where a SMILES comes first, the peptide text is derived from it. [ ]: non-standard residue; d: D form. PhLac = O=C(O)[CH](O)Cc1ccccc1; NMeV = CN[CH](C(=O)O)C(C)C

Target: Calcium and integrin-binding protein 1 (Homo sapiens) (UniProt Q99828)
Assay: Primary qHTS for Identification of Calcium Integrin Binding Protein 1 (CIB1) Competitor (AID 1508620);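 note: GST tagged CIB1 binding a fluorescein labelled alphaIIb integrin peptide tracer; top concentration of the series differs between compounds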
Conditions: CIB1-GST / FITC-alphaIIb peptide fluorescence polarization; series mostly up to 57.7 µM
In short: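 CIB1-GST (1 uM final) and compound incubated 15 min at room temperature before adding FITC-alphaIIb peptide tracer (100 nM final). Competition for binding read by fluorescence polarization (ex 480, em 540) after another 15 min at room temperature.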

Calcium and integrin-binding protein 1 (Homo sapiens), sequence (Q99828 whole entry, looked up): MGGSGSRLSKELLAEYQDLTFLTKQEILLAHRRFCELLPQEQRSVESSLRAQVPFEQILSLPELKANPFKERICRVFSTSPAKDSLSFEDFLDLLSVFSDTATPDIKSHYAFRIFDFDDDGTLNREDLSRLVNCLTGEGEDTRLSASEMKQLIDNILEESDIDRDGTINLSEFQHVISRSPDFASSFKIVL

| Structure (SMILES) | Potency | activity change, negative = inhibition |
| --- | --- | --- |
| CC(=O)C1CCC2(C)C3=C(CCC12C)C1(C)CCC(=O)C(C)(C)C1CC3 (stereo not drawn) | inactive |  |
| CC(C)C(C(=O)N1CCCC1C(=O)O)N(C)C(=O)C(O)Cc1ccccc1 (stereo not drawn) (H-[PhLac]-[NMeV]-Pro-OH; configuration not given here) | inactive |  |
| CC(=O)NC(C(=O)OC1CCC(C)(C)C2CC=C3C(=O)OCC3(O)C12C)C(C)C (stereo not drawn) | inactive |  |
| C=CC1(C)CC(O)C2(CCC3C(C)(C(=O)O)CCCC3(C)C2=O)C1 (stereo not drawn) | inactive |  |
| COc1c(C)c(OCC=C(C)C)cc2c1C(=O)NC2=O | inactive |  |
| O=C(/C=C/c1ccc(O)cc1)O[C@H]1[C@@H]2C=CO[C@@H](O[C@@H]3O[C@H](CO)[C@@H](O)[C@H](O)[C@H]3O)[C@@H]2[C@@]2(CO)O[C@@H]12 | inactive |  |
| CCCCCCc1cccc(NC(=O)[C@H](N)CCP(=O)(O)O)c1 | inactive |  |
| C[C@@H]1O[C@@H](O[C@@H]2[C@@H](O)[C@H](O[C@@H]3[C@@H](O)[C@@H](O)[C@H](O[C@H]4[C@H](OC(=O)[C@]56CCC(C)(C)C[C@H]5C5=CCC7[C@@]8(C)C[C@H](O)[C@H](O[C@@H]9O[C@@H](C)[C@H](O)[C@@H](O)[C@H]9O)[C@@](C)(CO)C8CC[C@@]7(C)[C@]5(C)C[C@H]6O)O[C@H](C)[C@H](O)[C@@H]4O)O[C@H]3C)OC[C@H]2O)[C@H](O)[C@H](O)[C@H]1O (stereo partly drawn) |  | 1.34% [at 12.4 µM] (inactive) |
| C=C1CCC2C(C)(COC3OC(COC(=O)CC(=O)O)C(O)C(O)C3O)CCCC2(C)C1CCC1=CCOC1=O (stereo not drawn) | inactive |  |
| COC(=O)C12C(=O)C(C)=C(O)C1(C)C(C)=CC1C34CCC(OC3=O)C(C)(C)C4CCC12C (stereo not drawn) | inactive |  |
| O=C(O)CCc1cc2ccoc2cc1O[C@@H]1O[C@H](CO[C@@H]2OC[C@](O)(CO)[C@H]2O)[C@@H](O)[C@H](O)[C@H]1O | inactive |  |
| CCNC(=O)[C@@H]1CCCN1C(=O)[C@H](CCCN=C(N)N)NC(=O)[C@H](CC(C)C)NC(=O)[C@@H](C)NC(=O)[C@H](Cc1ccc(O)cc1)NC(=O)[C@H](CO)NC(=O)[C@H](Cc1c[nH]c2ccccc12)NC(=O)[C@H](Cc1cnc[nH]1)NC(=O)[C@@H]1CCC(=O)N1 | inactive |  |
| C=C1[C@H]2[C@H](O[C@@H]3O[C@H](COC(=O)/C=C/c4cc(OC)c(O)c(OC)c4)[C@@H](O)[C@H](O)[C@H]3O)OC=C(C(=O)O)[C@H]2C[C@@H]1O | inactive |  |
